TMEM16A inh: inhibitors of mouse TMEM16A calcium-activated chloride channel; normalized B-score (activity score, 25-100; higher = stronger inhibition) at 10 µM; hit rate 1.2% among 310,000; Q8BHY3; HEK293 TMEM16A/YFP iodide influx fluorescence, ionomycin;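 active = ratio plate-corrected score three or more library SD toward inhibition, starting fluorescence score within five deviations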;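 note: score derived from kinetic fluorescence span divided by baseline fluorescence per well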
TMEM16A act: activates or potentiates the mouse TMEM16A chloride channel; HEK293 TMEM16A/YFP-H148Q/I152L, iodide quench fluorescence; hits give low values; B-score at 10 µM; hit rate 0.3% among 340,000; AID 623877;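 active = fluorescence-ratio B-score plate-corrected deviation score at least 3 library SD below zero, with starting fluorescence score within 5 deviations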;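 note: channel opened by trigger with iodide after compound preincubation; score built on the fluorescence ratio of max minus min over baseline; more negative score means more quench and so TMEM16A activation or potentiation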
KCNK9 inh: inhibitors of human KCNK9 two-pore domain potassium channel; Q9NPC2; hit rate 1.2% among 310,000; HEK293 KCNK9, FluxOR thallium flux fluorescence; hits give low values; B-score at 10 µM;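 active = ratio B-score over 3 SD below the library mean, with starting fluorescence within 5 SD of its mean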;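 note: negative B-score means less thallium flux so channel inhibition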
Kir21 block: Kir2.1 (mouse) channel inhibition | P35561 | HEK293-Kir2.1, FluxOR thallium flux fluorescence; hits give low values | B-score at 10 µM | hit rate 0.85% among 310,000 | AID 1672;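 active = fluorescence ratio B-score at or below minus 3 SD of library scores, with starting-brightness B-score within 2 SD, cut at about -4.2 in these data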;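 note: channel flux triggered by added potassium and thallium sulfate stimulus; B-score of peak minus minimum fluorescence over baseline after thallium stimulus; more negative B-score means stronger Kir2.1 block with less thallium influx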
KCNK3 block: human KCNK3 channel inhibition, primary screen; CHO-KCNK3 thallium flux, FluxOR fluorescence; hits give low values; hit rate 0.84% among 340,000; O14649; AID 602410; B-score at 10 µM;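 active = B-score under library mean minus 4 SD, starting fluorescence ratio at most library mean plus 5 SD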;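 note: more negative B-score means stronger inhibition of thallium flux through KCNK3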
KCNK9 block conf: human KCNK9 inhibitor confirmation; HEK293 KCNK9 cells, FluxOR thallium flux fluorescence; hit rate 43% among 4,900; shares compounds with KCNK9 inh; inhibition, % at 10 µM;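 active = thallium signal inhibited by more than 5 SD of the compound-free buffer control wells, on both duplicate plates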;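 note: 0% = assay buffer control wells without compound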
Kir21 sel: tests whether KCNK9 modulators also affect mouse Kir2.1; shares compounds with KCNK9 inh; Kir2.1 cells, FluxOR thallium flux fluorescence; inhibition, % at 10 µM; hit rate 4% among 4,900; AID 492993;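 active = thallium signal drop more than 5 SD beyond the mean of the no-compound control wells, seen in both duplicate plates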;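 note: signal is fluorescence rise after thallium addition divided by baseline fluorescence; plate controls were assay buffer only for no effect and full block by chlorpromazine control for full effect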
KCNK9 uninduced: second check of KCNK9 modulator effects in non-induced HEK293 cells | shares compounds with KCNK9 inh | FluxOR thallium flux | inhibition, % at 10 µM | hit rate 40% among 4,900;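 active = thallium signal drop beyond 5 SD of the untreated control mean, on both duplicate plates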;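 note: plate controls were buffer only IC0 wells for no effect and SID17386958 at its maximal inhibitory level for full effect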
TMEM16A reconf: re-confirmation of mouse TMEM16A chloride channel inhibitors; hit rate 39% among 2,300; HEK293 TMEM16A/YFP-H148Q, iodide quench fluorescence; ionomycin added to raise cell calcium; shares compounds with TMEM16A inh; inhibition, % at 10 µM; AID 652189;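 active = mean duplicate percent inhibition, scaled so buffer wells are 0 and the reference blocker 100, over three buffer SD above buffer mean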
HEK293 Ca mobil: counter-screen for TMEM16A inhibitors: effect on calcium mobilization | shares compounds with TMEM16A inh | TMEM16A/YFP HEK293, Fluo4 calcium mobilization | calcium response (% of ionomycin), % at 10 µM | hit rate 2% among 2,300 | AID 652231;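 active = duplicate-averaged calcium signal over 20% of the ionomycin maximum, relative to buffer baseline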;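 note: each well's signal is peak minus trough fluorescence divided by its pre-addition baseline; 0% = buffer wells and 100% = ionomycin wells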
Parental YFP cnt: parental YFP-HEK293 iodide quench counter-screen activity | 2,300 tested, under 10 active | AID 652233 | ionomycin | shares compounds with TMEM16A inh | YFP ratio F(max-min)/F0 at 10 µM;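 active = yellow fluorescent protein signal ratio exceeding the buffer control mean by over 5 SD of those controls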;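 note: ratio is mean of duplicate wells from kinetic YFP trace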
ClC-1 rat inh: selectivity of TMEM16A inhibitors: inhibition of rat ClC-1 chloride channel. shares compounds with TMEM16A inh. AID 652236. 2,300 tested, under 10 active. CHO ClC-1-YFP, iodide influx fluorescence quench; iodide control reads 0, buffer control 100. ratio percent, % at 10 µM;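 active = duplicate-mean ratio percent above the mean of iodide-only control wells, which defines zero, plus 5 of their SD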;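 note: higher percent means stronger block of ClC-1 iodide influx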
Target sequence (P35524 whole entry, looked up): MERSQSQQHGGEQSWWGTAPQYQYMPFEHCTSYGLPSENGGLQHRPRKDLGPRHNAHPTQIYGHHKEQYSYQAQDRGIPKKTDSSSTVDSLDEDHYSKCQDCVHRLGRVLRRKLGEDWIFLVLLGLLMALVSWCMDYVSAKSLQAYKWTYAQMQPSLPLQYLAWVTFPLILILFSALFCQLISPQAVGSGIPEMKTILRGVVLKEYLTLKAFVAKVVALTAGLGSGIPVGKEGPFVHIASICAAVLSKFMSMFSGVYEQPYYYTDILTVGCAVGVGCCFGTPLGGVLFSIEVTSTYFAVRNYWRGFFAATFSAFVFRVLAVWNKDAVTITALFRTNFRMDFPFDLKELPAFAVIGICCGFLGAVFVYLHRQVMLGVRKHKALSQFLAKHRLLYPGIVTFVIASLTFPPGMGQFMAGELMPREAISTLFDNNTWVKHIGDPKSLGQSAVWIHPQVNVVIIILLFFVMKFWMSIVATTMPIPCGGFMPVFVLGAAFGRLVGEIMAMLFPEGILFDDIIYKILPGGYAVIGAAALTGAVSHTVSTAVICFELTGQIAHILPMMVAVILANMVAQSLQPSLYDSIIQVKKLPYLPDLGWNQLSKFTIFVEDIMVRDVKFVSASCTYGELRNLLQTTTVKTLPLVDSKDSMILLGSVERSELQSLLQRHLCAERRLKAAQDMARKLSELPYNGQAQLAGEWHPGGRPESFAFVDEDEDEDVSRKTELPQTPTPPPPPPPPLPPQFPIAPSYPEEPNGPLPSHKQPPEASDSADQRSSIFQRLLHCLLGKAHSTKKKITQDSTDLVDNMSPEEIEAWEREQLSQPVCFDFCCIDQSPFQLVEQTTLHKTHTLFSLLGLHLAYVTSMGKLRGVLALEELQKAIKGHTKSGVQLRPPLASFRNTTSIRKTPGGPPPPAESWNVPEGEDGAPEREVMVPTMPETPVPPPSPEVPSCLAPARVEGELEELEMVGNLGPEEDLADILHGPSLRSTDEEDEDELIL
KCNK3 inh conf: confirmation of human KCNK3 two-pore domain potassium channel inhibitors; ratio percent of control, % at 10 µM; AID 651638; hit rate 99% among 2,400; CHO-KCNK3 thallium flux, FluxOR fluorescence; 0% buffer, 100% carvedilol maximal block; shares compounds with KCNK3 block;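 active = ratio percent of control, averaged over triplicates, above buffer control mean plus 5 SD, cut at about 64% in these data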;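 note: ratio is the fluorescence rise from min to max over baseline after thallium stimulus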
KCNK3 uninduced: counter-screen for KCNK3 inhibitors: effect in non-induced cells. shares compounds with KCNK3 block. non-induced KCNK3 parental cells, FluxOR thallium flux; hits give low values. thallium flux ratio (lower = more inhibition) at 10 µM. hit rate 40% among 2,400. AID 651747;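 active = thallium flux ratio, averaged over three wells, more than 5 SD below the buffer control mean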;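 note: host cells are CHO cells without KCNK3 induction; ratio is peak minus trough fluorescence over baseline then normalized to buffer controls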
* marks the source's active call; other numbers are inactive results; i = inactive; · = no result shown. In the library only some 3.5% were active in any assay of this set; here they are far more common.

SMILES	TMEM16A inh	TMEM16A act	KCNK9 inh	Kir21 block	KCNK3 block	KCNK9 block conf	Kir21 sel	KCNK9 uninduced	TMEM16A reconf	HEK293 Ca mobil	Parental YFP cnt	ClC-1 rat inh	KCNK3 inh conf	KCNK3 uninduced
O=c1c2sccc2nc(SCc2cc(=O)n3cc(Cl)ccc3n2)n1Cc1ccccn1	i	i	i	0.18	i	·	·	·	·	·	·	·	·	·
CC(Cc1cccs1)NC(=O)Nc1ccc(Cl)c(Cl)c1 (stereo not drawn)	i	i	-15.8*	-0.04	-12.7*	61.5%*	i	42.5%*	·	·	·	·	110.3*	0.158*
CC(C)CN(CC(C)C)C1=N/C(=C\c2ccco2)C(=O)N1c1ccccc1	i	i	-9.85*	1.4	-9.23*	56.0%*	i	46.5%*	·	·	·	·	125.3*	i
CC(C)COc1ccc(C(=O)Nc2scc(-c3ccc(Cl)cc3Cl)c2C(N)=O)cc1	i	i	i	-0.54	i	i	i	i	·	·	·	·	·	·
O=C(Nc1cccc(C(=O)NC2CC2)c1)c1ccccc1	·	·	·	·	i	·	·	·	·	·	·	·	·	·
O=C(O)c1ccccc1N/N=C/c1cc(Br)cc(Br)c1O	25*	i	i	-0.77	i	i	i	i	78.5%*	i	-1.04	-21.0	·	·
CC1(C)Cc2cccc(C(=O)Nc3ccc(Cl)cc3)c2O1	i	i	-10.5*	0.99	-11.9*	46.5%*	i	i	·	·	·	·	89.0*	0.157*
CC(C)(C)NS(=O)(=O)c1cc(C(=O)Nc2sccc2C#N)ccc1Cl	i	i	i	-1.17	i	·	·	·	i	i	-1.03	-14.5	·	·
COc1cccc(C(=O)NC(=S)Nc2ccc3c4c(cccc24)CC3)c1	i	i	i	0.6	i	i	i	i	i	i	-0.523	-5.5	·	·
Brc1ccc(CNc2cc3c(cc2Br)OCCO3)cc1	i	i	-9.13*	1.68	i	28.5%*	i	42.0%*	·	·	·	·	103.3*	i
CCOc1ccccc1C(=O)Nc1cc2c(cc1N1CCCC1)n(CC)c(=O)n2CC	i	i	-13.9*	-1.82	-8.78*	51.0%*	i	22.5%*	·	·	·	·	101.0*	i
COc1cccc(OC)c1C(=O)Nc1cccc(-c2nc3ccccc3[nH]2)c1	i	i	-12.7*	1.74	-9.9*	40.0%*	i	i	·	·	·	·	133.3*	0.117*
c1ccc(CN2c3ccccc3-c3nc4ccccc4n3C2c2ccccn2)cc1 (stereo not drawn)	i	i	-13.6*	-0.37	-10.1*	66.5%*	i	40.5%*	·	·	·	·	123.0*	i
CC1(c2ccc(OC(F)F)cc2)NC(=O)N(CC(=O)Nc2cccc(S(N)(=O)=O)c2)C1=O (stereo not drawn)	i	i	i	-0.57	i	·	·	·	·	·	·	·	·	·
Cc1cccc2cc(CN(Cc3cccs3)Cc3nnnn3Cc3ccccc3)c(=O)[nH]c12	i	i	-13*	0	-11.2*	29.0%*	i	28.5%*	·	·	·	·	88.3*	i
c1ccc(-n2nnnc2SCCCSc2nc3ccccc3s2)cc1	i	i	-15.4*	-0.21	-9.88*	62.5%*	i	46.0%*	·	·	·	·	103.3*	i
Cc1cc(OCCCCOc2ccc(S(N)(=O)=O)c(C)c2)ccc1S(N)(=O)=O	i	i	i	-0.12	i	·	·	·	·	·	·	·	·	·
COc1ccc(/C=C/c2nc(-c3ccccc3O)n[nH]2)cc1OC	25*	i	i	-1.64	i	i	i	i	i	i	-0.992	-16.0	·	·
O=C(Nc1ccc(Cl)cc1-c1nc2ccccc2s1)c1ccco1	i	i	i	0	i	·	·	·	i	i	-0.925	5.5	·	·
CCOc1ccc(OCCOCCOc2ccccc2Cl)cc1	i	i	i	-0.08	i	i	i	i	·	·	·	·	·	·
Cn1c(=O)[nH]c(=O)c2c1nc(Br)n2Cc1ccccc1F	i	i	i	0.03	i	i	i	i	·	·	·	·	·	·
O=C(NC1CCCC1)c1ccc2c(c1)N(Cc1ccc(F)cc1)CCS2	i	i	-13.9*	-1.43	-9.26*	74.5%*	i	41.5%*	·	·	·	·	96.3*	i
Cc1cccc(C(=O)OCC(=O)Nc2ccc(N3CCCCC3)cc2)c1O	i	i	i	-0.11	i	·	·	·	i	i	-1.21	-16.5	·	·
Cc1c(C(=O)N(C)Cc2cccc(F)c2)oc2c(Cl)cccc12	i	i	-13.9*	-3.15	-10.7*	47.0%*	i	49.0%*	·	·	·	·	104.0*	i
CCCCOC(=O)Nc1ccc(N2CCCCC2)cc1	i	i	i	-3.94	i	·	·	·	i	i	-1.06	-4.5	·	·
SMILES	TMEM16A inh	TMEM16A act	KCNK9 inh	Kir21 block	KCNK3 block	KCNK9 block conf	Kir21 sel	KCNK9 uninduced	TMEM16A reconf	HEK293 Ca mobil	Parental YFP cnt	ClC-1 rat inh	KCNK3 inh conf	KCNK3 uninduced
Cc1noc(C)c1NC(=O)Nc1ccc2c(c1)CC(=O)N([C@H](C)CO)C[C@@H](C)[C@H](CN(C)CC1CCCCC1)O2	·	i	·	·	i	·	·	·	·	·	·	·	·	·
O=C(NCc1ccco1)N1c2ccccc2Sc2ccccc21	i	i	i	-1.77	i	i	i	i	·	·	·	·	·	·
CC(=O)Nc1cc(=O)c2cccnc2[nH]1	·	i	·	·	i	·	·	·	·	·	·	·	·	·
CC(Oc1ccc(-c2ccccc2)c(F)c1)c1ccn(S(=O)(=O)c2ccc(F)cc2)n1 (stereo not drawn)	i	i	-10.3*	-0.19	-11.8*	57.0%*	i	41.5%*	·	·	·	·	105.7*	i
O=C(N/N=C/C(Br)=C/c1ccccc1)c1ccccc1F	i	i	-9.17*	1.84	-9.42*	28.5%*	i	i	·	·	·	·	98.3*	i
Cc1ccc(C(=O)CCCn2nnc(-c3cccnc3)n2)cc1C	i	i	i	0.18	i	i	i	i	·	·	·	·	·	·
CCCCOC(=O)Nc1ccc(N2CCOCC2)cc1	i	i	i	0.12	i	·	·	·	·	·	·	·	·	·
CNC(=O)Nc1cccc(-c2cc(-c3c(Cl)cccc3Cl)no2)c1	100*	i	-15.1*	0.49	-17.2*	54.0%*	i	44.0%*	26.5%*	i	-0.835	-3.5	122.3*	0.157*

Screening data as filed in PubChem BioAssay.
